# The list is a sample of the results.
# aSyn UTR act: Activators via SNCA 5'UTR binding, MLPCN; 7.1% of 300,000 active; alpha-synuclein 5'UTR reporter, activators screen; activity score, % (tested at 7.5 µM), hits read low; AID 1814; in the data active = activity score below about -60%
# * hit, by the source's call.
SMILES,aSyn UTR act
O=C1NC(c2cccc(Br)c2)=N/C1=C\c1ccco1,-106*
COc1ccc(/C=N/c2c(-c3ccco3)nc3ccccn23)cc1OC,-64*
Cc1cccc(C(=O)Nc2ccc(C(=O)N3CCCCC3C)cc2)c1 (stereo unspecified),-84*
Cc1ccc(NC(=O)c2onc(C)c2Cl)cc1,-151*
CN(C)/C=C/C(=O)c1cnc(-c2ccc(Cl)cc2)s1,-90*
CC(C)COc1ccc(C(=O)Nc2ccc(SC(F)F)cc2)cc1,-90*
Cc1cc(C(=O)O/N=C(\N)c2ccc(C(C)(C)C)cc2)no1,-223*
CC(C)(C)OC(=O)N/N=C\C=C\c1ccc2c(c1)OCO2,-197*
CC(C)c1ccc(/C=N/NC(=O)CCNC(=O)c2ccccc2)cc1,-63*
COc1cc(C(=O)N2CCN(c3cc(Cl)ccc3Cl)CC2)cc(OC)c1OC,89
COc1ccc(NC(=O)c2noc3c2CCCCC3)cc1,-100*
O=[N+]([O-])c1ccc(NCc2ccc(Cl)cc2)nc1,-105*
CS(=O)(=O)N1CCN(c2ccc(NC(=O)c3cc4ccccc4o3)cc2)CC1,-116*
O=C(Nc1ccc(OCc2ccccc2Cl)cc1)c1cccnc1,90
Cc1ccc(NC(=O)c2cncc(Br)c2)cc1S(=O)(=O)N(C)C,-127*
NC(=O)c1cnn(-c2cc(Oc3ccccc3)ncn2)c1N,-66*
CC(C)n1cc(/C=N/Nc2ccc(C(=O)O)cc2)c2ccccc21,-79*
CCOc1ccc(N=C2NC(=O)S/C2=C\c2ccc(N(C)C)cc2)cc1,-129*
Cc1cc(C(=O)C(C)Sc2cccc[n+]2[O-])c(C)n1-c1ccc(Cl)cc1 (stereo unspecified),-82*
COc1cccc2sc(/N=C/N(C)C)nc12,-81*
CCN(CCO)c1ccc(N=Nc2cc(C)[nH]n2)cc1,102
COc1ccccc1C(=O)COC(=O)c1ccccc1O,-104*
CSc1nc2ccc(NC(=O)C3CCCO3)cc2s1 (stereo unspecified),-125*
CCOc1ccc2oc(C(=O)Nc3cc(C)ccn3)c(C)c2c1,-67*
COc1ccc(NC(=O)c2oc3ccccc3c2C)c(OC)c1,-216*
SMILES,aSyn UTR act
O=C(c1cc(-c2ccc(Cl)c(Cl)c2)on1)N1CCCCCC1,-198*
Cc1nc2cc(-c3ccc(Br)cc3)[nH]n2c(=O)c1Cl,-74*
Cc1ccc(C(=O)NC2=NCCS2)cc1Cl,-110*
Cc1ccc(OCC(=O)c2cc(C)n(CC(F)(F)F)c2C)c([N+](=O)[O-])n1,-72*
COc1ccc2nc(N3CCCC(C(=O)NCCc4ccc(OC)c(OC)c4)C3)sc2c1 (stereo unspecified),-87*
N/C(=N\OC(=O)CSc1ccccc1)c1ccccn1,-88*
COc1ccccc1N1CCN(c2nc(C)nc3c2oc2ccccc23)CC1,90
CCCc1nn(C)c(C(=O)Nc2cccc(CC)c2)c1Cl,-84*
O=C(COC(=O)c1cccs1)Nc1nc(-c2ccccc2)cs1,-90*
Cc1ccccc1-c1nnc(-c2ccccc2)o1,-138*
O=C(/C(=C(\[O-])c1ccccc1)[n+]1ccc2ccccc2c1)c1ccc(Cl)cc1,-63*
COc1ccc(/C=C(/C(=O)c2cccs2)N2C=CC=CC2=C(C#N)C#N)cc1,-102*
O=C(Nc1ccccc1N1CCCC1)c1cc2ccccc2o1,-252*
Cc1ccc(NC(=O)c2cc3ccccc3oc2=N)cc1,82
Cc1sc2ncnc(N/N=C/c3ccccc3O)c2c1C,106
Cc1cc2nc(/C(C#N)=C/c3ccncc3)[nH]c2cc1C,-62*
COc1ccc2cc(C3OCCO3)c(Cl)nc2c1,-108*
O=C(CSc1nnc2ccccn12)c1ccc(Cl)cc1,-67*
O=C(NC(=O)c1ccccc1)Nc1ccccn1,64
NCCNC(=O)c1c(NC(=O)c2ccccc2)sc2c1CCCC2,-125*
Clc1ccc(-c2noc(CN3CCCC3)n2)cc1,-86*
Cc1ccc(NCCC(=O)c2cccs2)cc1,-164*
NC(=O)c1c(NC(=O)c2ccc(F)cc2Cl)sc2c1CCC2,-96*
Cc1ccc(C2=NNC(C(O)C(O)C(O)CO)S2)cc1 (stereo unspecified),-66*
N#C/C(=C/c1cccs1)c1nc2ccccc2[nH]1,-201*
SMILES,aSyn UTR act
CSc1ccccc1NC(=S)NCc1ccc(Cl)cc1,-110*
Fc1cccc2sc(Nc3nc4cc5c(cc4s3)OCCO5)nc12,-78*
CCOc1ccccc1C1C2=C(COC2=O)Nc2cc3c(cc21)OCO3 (stereo unspecified),117
COc1ccc(-c2cn3ccc4ccccc4c3n2)cc1,-103*
Cc1ccc(C(=O)OCC(=O)NCc2cccs2)c(C)c1,-75*
COc1ccc(C(=O)/C=C/Nc2ccc(C)cn2)cc1OC,-140*
O=C(CNC(=O)c1cccs1)c1ccc(Cl)cc1,-89*
CCOC(=O)Nc1nnc(-c2cccc(OC)c2)s1,-83*
